The campaign covered roughly 53,000 sequences. About 3,700 (7%) were called active.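 How the source made its calls: active means gene knockdowns whose robust z-score for IL-1 alpha signal is at least 2 or at most -2, so actives lie on both sides; inactive means the rest.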 This excerpt belongs to a sample that is enriched for actives.

The test can be described thus: Components of the Cytosolic LPS Sensing Pathway: Gene Identification via Genome-wide siRNA Screen.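 Further: robust z of the log signal after scaling to non-targeting control siRNA wells of the plate.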 As to conditions: RAW264.7 macrophages, IL-1a HTRF, actives lie on both sides, screened at 100 nM (by protocol), cells primed 5 h with Pam3CSK4 first. The method, boiled down: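 Using IL-1a HTRF as read-out, the screen measured release from RAW264.7 cells after 48h siRNA knockdown (100 nM), 5 h Pam3CSK4 priming and 24 h cytosolic LipidA. Values were expressed relative to negative-control wells as robust z-scores.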
Background: Time-resolved FRET reads energy transfer from a long-lived donor to a nearby acceptor.
As for GGAACUGGGUCCUCAUUCCTT against Capn1, the z-score is -1.6 (inactive).
For CCCAGAAUUAAACAUAGCUTT against Rrh, the z-score is 0.0181 (inactive).
Turning to CGACUACCACACGUGGAAUTT against Hvcn1, the z-score was 1.36 (inactive).
As to GGAUAGUCAGAAAUGGAAATT against Chmp4c, the z-score was -0.43 (inactive).
With GUGUUCAGGAAGCUGGCAGTT against Klra19, the z-score was 1.98 (inactive).
GCAUUCCAUGGUACAGGGUTT against Adamts4: the z-score is -0.646 (inactive).
Under GGCUAUGCUGCCUACUACUTT against Bmp7 stands -2.63 (active).
For GGCUCUGGGUGGUAUUCAUTT against Slc5a2 the value was -0.637 (inactive); for GCAAAUCCCAUGAACAGCUTT against Nvl, -2.55 (active).
As to CCCAUGUACCACUUUGUCATT against Olfr430, the z-score is -2.05 (active).
Turning to GGAGAGGCAUCUUUUCCUATT against Arhgap20, the z-score is -0.338 (inactive).
For GGGCAAGAACAACUCACUUTT against 4933404G15Rik the value was -2.93 (active); for “GGCGAUAGUGUCUAAGAAATT against Cfap298”, -0.0112 (inactive).
As to GGAGACUUAGAAAAAGACUTT against Olfr1426, the z-score was 1.17 (inactive).
For GCUAACACUGCGCUUGGAATT against 1700067K01Rik the value was -1.39 (inactive); for CCGAAAAUGUGGUAAAGUATT against Smg1, 0.948 (inactive).
For GGCAUUUUCACAAAAGACUTT against Rab23 the value was -1.43 (inactive).
Take “GGAAAAAAAACACUGACUGTT against Hoxa5”: the z-score is 1.05 (inactive).
For GGAAAGAAUGAGGAUGUGGTT against Pitx2 the value was -2.07 (active); for GGGAUACCAUCUUUAUGGCTT against Vwa3b, -0.041 (inactive).
Under GCCCUGAGACCACGAUAUUTT against AF067063 stands 1.48 (inactive).
As for GGAUCCGUGCUGAAGUUUUTT against Cep20, the z-score is -0.338 (inactive).
Under GGUUCUACCUCAAGAUGUUTT against Srd5a2 stands 0.0188 (inactive); under CCAUACAUCCGAGAGUUUGTT against Snrnp70, 2.37 (active); under GGCCAAUAAAGACUGGUUUTT against Rps15, 1.69 (inactive).
Under GGUAUCAAAACAACAGUCCTT against Upk1b stands -0.709 (inactive).
Under GGUGUCAGAAGCAGUGUAUTT against Treml1 stands 0.459 (inactive).
GGCAAAUAUUUCCAAGUACTT against Cpq: the z-score was -1.57 (inactive).
For GCCACUCAGAGUGUGGAGUTT against Ddx20 the value was -0.95 (inactive); for GGAGAUAGGAUUGCUUGCATT against Mthfd1l, -2.3 (active).
Under GGACAAUUACAACACUCAATT against Ablim3 stands -0.00526 (inactive); under CCUGGACAAGCUAUACCUUTT against Cdc45, 0.952 (inactive); under CGGGCUGAUUCAACUGGUGTT against Kif1b, 3.64 (active).
Consider GGACAACUACAUUGUACUGTT against Insr, for which the z-score was -1.16 (inactive).
For the sequence GGAGUAACAACACAACAUUTT against Mab21l1, the z-score was 1.43 (inactive).
Under GGAGAUCCAGUUUUUUAACTT against Ndst1 stands 0.566 (inactive); under UGACUUUUGGACACGAGGCTT against Trim15, -0.159 (inactive).
Turning to GGCAACUGUUGUAAAUCAATT against Veph1, the z-score was -1.01 (inactive).
Under GCGUAUAGGUGAUGUACAGTT against Smad3 stands 2.28 (active); under GGAGAACAUUCAGGUGACATT against Pdgfd, -0.625 (inactive); under GGUCGUUCAGAAGCACCAGTT against Aldh16a1, -1.31 (inactive).
On to GGAACAGUUACUUGAGAGUTT against Zfp786, for which the z-score was 0.759 (inactive).
GCCACCAUUAAAAGACUGATT against Gdnf: the z-score was 0.737 (inactive).
For GGUCCUUAAGUCCUUUGACTT against Cdr1os, the z-score was 0.894 (inactive).
For GGAUGGAGGAAGACUCGAUTT against Etv6 the value was 2.14 (active); for CCUACAGUGACCUUUCCCGTT against Apcs, -1.22 (inactive); for GCUUAUGAGAUGAGUGAAUTT against Ccdc43, -0.209 (inactive).
For GGGUGUUAGAAAUCAUUAUTT against Dgkd the value was 1.19 (inactive).
For GGGUCACGGGAACUCAAAATT against Mlf1 the value was -0.608 (inactive); for GGACAGCUUCCGAAACUAUTT against Miox, 0.349 (inactive); for CGUGGAGCUACCAUAUAGGTT against Mob3b, 0.581 (inactive).
As for GGAAACCUGUUUGAUUUUGTT against Aasdhppt, the z-score is 0.798 (inactive).
For GGCAUUGAGAUGCUGGAAATT against Trappc4 the value was 2.46 (active); for GGUGCAAGUUUUUCAGUCUTT against Castor2, 0.411 (inactive); for GCCGCUAUCGUCUUUAUCATT against Ptk7, 0.00632 (inactive).
Under GAGCUCUGCAUUUGGUUAGTT against Fam98b stands 0.0904 (inactive); under GGGUUGUCGUUCAGUUUACTT against Art2a, 2.8 (active); under CCUGAAGUGGAGAUUCAACTT against Kcnj6, -1.27 (inactive).
Under GGACAUCCAGACAAUGAGGTT against Fam13b stands -1.62 (inactive); under GGAGAAAUACAACUGAAAATT against Pcdhb7, -0.0269 (inactive); under GCAAGCUAGAGAAAAUCAGTT against Serpinb3b, -0.231 (inactive).
Regarding GGAAUGUUACCCUUCAACUTT against Slc25a13, the z-score is -0.0366 (inactive).
Consider GCCCUCACAGCCAGAAUUGTT against Pram1, for which the z-score was -2.15 (active).
CCAAGCAUUAUGAGAUGCUTT against Sec23b: the z-score was 0.749 (inactive).
For GGUCUUUCAAGUUGCAUACTT against Lama1, the z-score was 0.491 (inactive).
For CCUGAAAAGCUAUUGGGUATT against Baat the value was -0.196 (inactive); for CCAUACAGAUCGCACCCUGTT against Txndc15, -2.15 (active).
As to GCACAGUUGGCAACCUUUATT against S100a9, the z-score is -0.029 (inactive).
Regarding CCAUUCCAAAGGUAUUAGCTT against Olfr619, the z-score was -0.244 (inactive).

For the origin of these results see PubChem BioAssay AID1508600 (Functional Genomics Laboratory (NCATS/FGL), 2020).
